CXXC DNA block – blocks binding of human MLL CXXC domain to DNA; Q03164; AID 2662; MLL-CXXC / FITC-HOXA9 DNA fluorescence polarization; actives 0.037% (n = 290,000); Potency, µM (doses to about 115 µM), inactives show top-dose activity change, negative = inhibition, actives largely listed as inhibitors; active = well fitted inhibition curve with a large enough effect in the polarisation, with a control signal flat, not every such curve was filed as active; inconclusive = small, poorly fitted or top-dose-only effect, or effect the other way, or a change in a side signal; inactive = no such curve, though single readings can be large or run the other way; the % refers to the polarisation; note: potency is the fitted concentration of half-maximal effect
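Fluorescence polarization: 7 uM MLL-CXXC (stock) preincubated 5 min with compounds, then 50 nM fluorescein-HOX-A9 DNA (stock) added; 30 min ambient. Buffer 50 mM Tris-HCl pH 7.5, 50 mM NaCl, 1 mM DTT, 0.05% BSA.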
ASM inhibitor – human S-ASM enzyme inhibition; P17405; placental ASM, HMU-PC fluorogenic substrate, 60 min; Potency, µM (titrated, usually from 57.5 µM), for inactives: top-dose activity change, negative = inhibition, hits mostly inhibitors; actives 0.006% (n = 340,000); AID 504937; note: potency is the fitted concentration of half-maximal effect
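Fluorogenic HMU-PC substrate (9 uM final) is turned over by placental ASM in 60 min at 37 C after a 10 min compound preincubation. Reaction ended by alkaline stop (pH 10), with fluorescence read at 386/447 nm.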
GALK inhibitor – blocks human galactokinase activity. P51570. actives 0.007% (n = 270,000). Potency, µM (highest dose often 57.5 µM), without a hit: top-dose activity change, negative = inhibition, actives largely listed as inhibitors. AID 1868. Purified GALK, Kinase-Glo residual ATP luminescence; note: potency is the fitted concentration of half-maximal effect; % is set by controls: 0 for no effect and ±100 for the full control effect
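Compounds were pin-transferred into ATP buffer (35 uM final), then GALK plus galactose (5 nM, 100 uM final) was added. After 1 h at room temperature, Kinase-Glo Plus was added and luminescence read after 10 min.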
Menin-MLL FL inh – displaces fluorescein MLL peptide from human menin; Fluorescence polarization, fluorescein-MLL peptide displacement from menin; AID 1766; 290,000 tested, under 10 active; FP activity change, % at 61.4 µM; active = well fitted curve in the direction sought with a large enough effect in the polarisation, not every such curve was filed as active; inconclusive = small, poorly fitted or top-dose-only effect, or effect the other way, or a change in a side signal; inactive = no such curve, though single readings can be large or run the other way; the % refers to the polarisation; note: % of control where 0% means no effect
Menin-MLL TR inh – menin-MLL binding inhibition, Texas Red mutant peptide. AID 1768. O00255. Menin + Texas Red MLL mutant peptide, fluorescence polarization. actives 0.23% (n = 270,000). Potency, µM (highest dose often 61.6 µM), inactives show top-dose FP activity change, negative = inhibition, most hits filed as inhibitors; active = well fitted inhibition curve with a large enough effect in the polarisation, with a control signal flat, not every such curve was filed as active; inconclusive = small, poorly fitted or top-dose-only effect, or effect the other way, or a change in a side signal; inactive = no such curve, though single readings can be large or run the other way; the % refers to the polarisation; note: potency is the fitted concentration of half-maximal effect; % of control where 0% means no effect
Target sequence (O00255 whole entry, looked up): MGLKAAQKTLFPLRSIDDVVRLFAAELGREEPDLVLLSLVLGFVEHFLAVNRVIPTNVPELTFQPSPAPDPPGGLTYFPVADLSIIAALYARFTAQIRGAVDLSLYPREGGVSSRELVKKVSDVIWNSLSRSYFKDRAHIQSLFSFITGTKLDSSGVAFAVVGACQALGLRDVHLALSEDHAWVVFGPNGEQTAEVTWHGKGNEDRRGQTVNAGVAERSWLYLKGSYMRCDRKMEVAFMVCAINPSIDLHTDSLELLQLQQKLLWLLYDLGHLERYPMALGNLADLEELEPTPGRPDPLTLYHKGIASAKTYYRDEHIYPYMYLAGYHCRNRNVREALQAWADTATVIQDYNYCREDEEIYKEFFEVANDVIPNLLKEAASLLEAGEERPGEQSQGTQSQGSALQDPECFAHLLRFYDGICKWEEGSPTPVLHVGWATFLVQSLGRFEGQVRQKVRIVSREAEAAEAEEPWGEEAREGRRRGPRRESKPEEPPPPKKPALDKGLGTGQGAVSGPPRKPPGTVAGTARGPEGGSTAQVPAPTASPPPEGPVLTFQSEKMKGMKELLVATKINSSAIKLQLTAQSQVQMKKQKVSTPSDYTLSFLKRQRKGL
MLL CXXC Fl – disrupts human MLL CXXC domain binding to DNA | shares compounds with CXXC DNA block | MLL CXXC-DNA binding, fluorescein FP | Potency, µM (titrated, usually from 345 µM), inactives show top-dose activity change, negative = inhibition, actives largely listed as inhibitors | actives 70% (n = 200) | AID 624160; note: potency is the fitted concentration of half-maximal effect; nearly all actives have a fitted effect of over 80% in size
MLL CXXC FP-TR – inhibitors of human MLL CXXC domain-DNA interaction, Texas Red format; shares compounds with CXXC DNA block; MLL CXXC-DNA binding, Texas Red fluorescence polarization; Potency, µM (highest dose often 345 µM), for inactives: at the highest dose activity change, negative = inhibition, actives largely listed as inhibitors; actives 40% (n = 200); AID 624161; note: potency is the fitted concentration of half-maximal effect; % is set by controls: 0 for no effect and ±100 for the full control effect; nearly all actives have a fitted effect of over 75% in size
MLL CXXC HTRF – disrupts human MLL CXXC domain binding to DNA by HTRF; MLL CXXC-DNA binding, HTRF, biochemical; AID 624162; shares compounds with CXXC DNA block; Potency, µM (doses to about 172 µM), inactives show at the top dose activity change, negative = inhibition, usual class: inhibitors; actives 30% (n = 210); note: % is set by controls: 0 for no effect and ±100 for the full control effect; nearly all actives have a fitted effect of over 80% in size
The depositor's hits bear a star; i = inactive; ? = inconclusive; . = not tested or not shown; ! = not active in a repeat. Only a selection was taken, and hits are over-represented in it overall. Unless noted, calls come from the whole dose curve; as a rule, active = well fitted curve in the direction sought with a large enough effect; inconclusive = small, poorly fitted or top-dose-only effect, or another doubt; inactive = no such curve, though single readings can be large; an effect the other way counts as inactive or inconclusive.

SMILES | CXXC DNA block | ASM inhibitor | GALK inhibitor | Menin-MLL FL inh | Menin-MLL TR inh | MLL CXXC Fl | MLL CXXC FP-TR | MLL CXXC HTRF
CC(=O)NC1[C@H]([C@H](O)[C@H](O)CO)OC(C(=O)O)=C[C@H]1N=C(N)N (stereo not given in full) | -3% | . | . | -3 | 3% | . | . | .
COc1cc(/C=C(\C#N)C(=O)Nc2ccc(C(=O)O)cc2)ccc1OC(=O)c1cccc(F)c1 | ? | 0% | -6% | ? | 28% | 3% | 37% | -48%
CCN(CC)c1ccc2cc(-c3nc(-c4ccc(OC)cc4)cs3)c(=O)oc2c1 | ? | 17% | 0% | ? | 21% | 0.45µM* | ? | -5%
Cn1ccnc1COc1ccc(C=O)cc1 | 1% | 2% | -3% | 5 | ? | . | . | .
CC1=NOC(=O)/C1=C\c1ccc(-c2ccc(Cl)c(C(=O)O)c2)o1 | ? | 5% | -2% | 19 | 39% | 20µM* | 89µM* | 49µM*
O=C(O)c1cccc(-n2cccc2C=C2C(=O)c3ccccc3C2=O)c1 | ? | -6% | 4% | 8 | ? | 179µM* | ? | 25%
COc1ccc(/C=C2/SC(=S)NC2=O)cc1OCc1ccccc1 | ? | -7% | -1% | 8 | ? | ? | 22% | 30%
O=S(=O)(O)c1cc(O)c2c(O)c(N=Nc3cc(Cl)ccc3O)c(S(=O)(=O)O)cc2c1 | 1% | 23% | 16% | -2 | ? | . | . | .
CCCCCCCCCCCCCC[C@@H](O)[C@@H](O)[C@H](CO)NC(C)=O | . | . | . | -2 | 0% | . | . | .
Nc1nc(Cl)nc2c1ncn2[C@@H]1O[C@H](CO)[C@H](O)C1F (stereo not given in full) | 4% | . | . | 0 | -2% | . | . | .
Cc1cc(-c2ccc(N=Nc3c(S(=O)(=O)O)cc4cc(S(=O)(=O)O)cc(N)c4c3O)c(C)c2)ccc1N=Nc1c(S(=O)(=O)O)cc2cc(S(=O)(=O)O)cc(N)c2c1O | 25µM* | . | . | ? | ? | 5.6µM* | 7.1µM* | 1.5µM*
CC1=NN(c2ccc(Cl)c(C(=O)O)c2)C(=O)/C1=C\c1ccc(-c2ccc(C(=O)O)cc2)o1 | ? | 14% | -4% | 2 | ? | 28µM* | 12% | -58%
N[C@@H](CSCCCO)C(=O)O | -17% | . | . | -2 | 6% | . | . | .
N#CC(C#N)=C1C=C2C=C(N3CCCCCC3)CCC2CC1 (stereo not given) | ? | -21% | -3% | ? | ? | 0.45µM* | 71µM* | 217%
COc1cccc(/C=C2/C(=O)NN(c3ccccc3)C2=O)c1 | -3% | 0% | -1% | -4 | 0% | . | . | .
CCOc1ccc(C2OC34CCCCC3C(C#N)(C#N)C2(C#N)C(=N)O4)cc1OC (stereo not given) | 25µM* | i | -2% | ? | . | 18µM* | 36µM* | 14%
CC(=O)Nc1ccc(Nc2nnc(-c3ccc(C)c(S(N)(=O)=O)c3)c3ccccc23)cc1 | ? | -5% | 3% | -2 | -4% | . | . | .
Cc1[nH]n(-c2ccccc2)c(=O)c1N=Nc1ccc(C(=O)O)cc1 | 2% | 0% | 1% | -2 | ? | . | . | .
C=CCOc1ccc(C2OC34CCCCC3C(C#N)(C#N)C2(C#N)C(=N)O4)cc1 (stereo not given) | -15% | i | 1% | ? | -19% | . | . | .
CNC(=O)c1cc(Nc2nnc(-c3ccc(C)c(S(N)(=O)=O)c3)c3ccccc23)ccc1OC | ? | 0% | 0% | 0 | 5% | 142µM* | 14% | 12%
